Screening data deposited in PubChem BioAssay by National Center for Advancing Translational Sciences (NCATS).
HT1080-NT tox: qHTS for induction of synthetic lethality in tumor cells producing 2HG: qHTS for the HT-1080-NT fibrosarcoma cell line. HT-1080-NT fibrosarcoma viability, CellTiter-Glo ATP luminescence, 48 h. Potency, µM (top dose mostly 46.1 µM), for the others: top-dose activity, negative = less viability, most hits filed as cytotoxic. hit rate 1.6% among 360,000;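 also: NT is the 2HG producing partner of a matched IDH1 knockdown line; potency is read from the fitted curve at half-maximal effect; 0% = DMSO-treated cells and -100% = media-only wells without cells; nearly all actives have a fitted effect of over 55% in size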
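HT-1080-NT fibrosarcoma cells (2HG-overproducing), 750 cells/well in RPMI with 5% FBS, dosed after 2 h and incubated 48 h at 37C. CellTiter-Glo luminescence normalized to DMSO and no-cell wells; concentration-response curves fitted and classed.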
HT1080 IDH1KD tx: qHTS for induction of synthetic lethality in tumor cells producing 2HG: qHTS for the HT-1080-IDH1KD cell line | HT-1080 IDH1 knockdown viability, ATP luminescence, 48 h | Potency, µM (series often up to 46.1 µM), for the others: at the highest dose activity, negative = toxicity, actives largely listed as cytotoxic | hit rate 2% among 360,000 | AID 686971, 2013;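 also: potency is read from the fitted curve at half-maximal effect; 0% = DMSO wells and -100% = cell-free medium wells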
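Viability of IDH1-knockdown HT-1080 fibrosarcoma cells was assessed by CellTiter-Glo after 48 h at 37 °C with titrated compound; concentration-effect curves were classified by fit quality and response size.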
IL1B secr inh: qHTS for Inhibitors of Inflammasome Signaling: IL-1-beta AlphaLISA Primary Screen. AID 743279, 2014. activity change, % at 57.5 µM. hit rate 4.7% among 360,000. THP-1 LPS/ATP IL-1B secretion, AlphaLISA, 16 h; active compounds read low; in the data active = activity change below about -50%; inconclusive = mostly about -30% to -49%
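Secreted IL-1B measured by AlphaLISA bead assay after 16 h compound exposure of THP-1 cells; compounds (final up to 57.5 uM) added 1 h before LPS (250 ng/mL) and ATP (1.25 mM) stimulation; lower signal means less secretion.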
DT40 TDP1 CPT: qHTS for Inhibitors of human tyrosyl-DNA phosphodiesterase 1 (TDP1): qHTS in cells in presence of CPT | chicken DT40 Tdp1-/-;hTDP1 cells + 20 nM CPT, ATP luminescence, 48 h | AID 686979, 2013 | Potency, µM (doses to about 46.2 µM), inactives show top-dose activity change, negative = growth inhibition, actives largely listed as inhibitors | hit rate 12% among 420,000; also: potency is read from the fitted curve at half-maximal effect; nearly all actives have a fitted effect of over 55% in size
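Chicken DT40 Tdp1-/- cells complemented with human TDP1, 400 cells/well, exposed to compounds plus 20 nM camptothecin for at least 48 h at 37 C; viability read as ATP content by CellTiter-Glo luminescence.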
TDP1 cell noCPT: qHTS for Inhibitors of human tyrosyl-DNA phosphodiesterase 1 (TDP1): qHTS in cells in absence of CPT; hit rate 15% among 420,000; DT40 Tdp1-/- hTDP1 cells, no CPT, ATP luminescence, 48 h; Potency, µM (highest dose often 46.2 µM), without a hit: at the highest dose activity change, negative = growth inhibition, actives largely listed as inhibitors; also: potency is read from the fitted curve at half-maximal effect; nearly all actives have a fitted effect of over 55% in size
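Cells were dispensed at 400 per well, compounds added by pin tool, plates incubated ≥48 hr at 37 °C, then CellTiter-Glo added for 30 min at room temperature before luminescence reading. Line: DT40 Tdp1-/- complemented with hTDP1; camptothecin omitted.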
* = called active by the depositor; ? = inconclusive; . = not tested or not shown. Hits are enriched below; roughly 19% of the tested compounds scored in any of these assays. Unless noted, calls follow the shape of the dose curve; as a rule, active = well fitted curve in the direction sought with a large enough effect; inconclusive = small, poorly fitted or top-dose-only effect, or another doubt; inactive = no such curve, though single readings can be large; an effect the other way counts as inactive or inconclusive. Unless noted, % is scaled to controls: 0 for no effect and ±100 for the full control effect.

SMILES	HT1080-NT tox	HT1080 IDH1KD tx	IL1B secr inh	DT40 TDP1 CPT	TDP1 cell noCPT
CC1CCC(C(C)C)C(NC(=O)c2ccncc2)C1 (centres undefined)	?	9.4%	22.2	-14.0%	-9.5%
CC1=CC(c2ccccc2)n2nnnc2N1 (centres undefined)	7.8%	16.0%	-2.8	9.7%	-0.8%
COc1ccc(-c2noc(CSc3nnc(Cc4ccccc4)n3-c3ccccc3)n2)cc1OC	.	.	.	23.1µM*	13µM*
CC(=O)N1CCc2cc(S(=O)(=O)NCCC(=O)NC3CCCc4ccccc43)ccc21 (centres undefined)	0.8%	-11.9%	0.0	-14.7%	-15.0%
C=CCNC(=S)N/N=C/c1ccc(C)c([N+](=O)[O-])c1	-1.7%	-3.0%	?	14.6µM*	6.51µM*
COC(=O)c1ccccc1S(=O)(=O)N1CCC(NC(=O)C(Cc2cccc(OC)c2OC)NC(C)=O)CC1 (centres undefined)	4.3%	6.3%	9.6	0.9%	3.1%
C/C(Cn1ncc(N2CCOCC2)c(Cl)c1=O)=N\O	-4.6%	12.4%	7.5	0.0%	-8.1%
CC(=O)Nc1cc(-c2ccc(N)nc2)cn2c(-c3cccc(C(F)(F)F)c3)cnc12	?	?	0.0	?	14.6µM*
CSCC[C@H](NC(=O)c1cc2c([nH]c3ccccc32)c(-c2ccccc2)n1)C(=O)O	-3.7%	-18.6%	4.1	2.2%	1.9%
O=C(COc1ccccc1F)Nc1ccc2c(c1)OCCO2	4.3%	-6.8%	5.9	3.5%	-12.8%
Cc1cc(NS(=O)(=O)c2cn(C)nc2C)no1	23.4%	7.2%	-4.5	44.2%	21.2%
O=C(NCCc1ccc(Cl)cc1)c1cccs1	-8.5%	-3.5%	-26.0	-3.9%	-13.7%
Nc1cc2nsnc2cc1Br	-18.2%	?	-3.6	5.8µM*	5.8µM*
COc1cccc(/C=N/NC(=O)Cn2nc(C)c([N+](=O)[O-])c2C)c1O	?	18.4µM*	52.9	5.8µM*	5.8µM*
OC(COC(c1ccc(Cl)cc1)c1ccc(Cl)cc1)CN1CCCC1 (centres undefined)	-5.6%	-8.5%	-51.2*	?	-19.6%
CCCS(=O)(=O)c1c(S(=O)(=O)CCC)c2ccc(C(N)=O)cn2c1C(=O)OC	-4.4%	0.8%	-3.9	-12.1%	14.2%
O=S(=O)(c1cccc(C(F)(F)F)c1)N1CCC(Oc2ccc(-n3cnnn3)cc2)CC1	.	.	.	5.8µM*	4.61µM*
CCOC(=O)N1CCN(C(c2ccnc3ccccc23)c2nnnn2-c2ccc3c(c2)OCCO3)CC1 (centres undefined)	?	?	23.6	?	16.4µM*
Cc1nnc(SCc2cccc([N+](=O)[O-])c2)[nH]c1=O	0.2%	-1.8%	0.4	34.0%	-19.2%
Cc1ccc(C(=O)N(Cc2cccnc2)Cc2cc3cc(C)ccc3n3nnnc23)cc1	7.0%	4.9%	2.9	18.4µM*	?
CC(=O)N1c2c(cc(Br)cc2S(=O)(=O)NCc2ccc3c(c2)OCO3)CC1C (centres undefined)	2.5%	1.2%	12.4	7.7%	-2.2%
COc1ccc(-c2ccc(C(c3c(C)[nH][nH]c3=O)c3c(C)[nH][nH]c3=O)o2)c([N+](=O)[O-])c1	8.2µM*	25.9µM*	-73.5*	?	23.1µM*
CCCCc1ccc(Nc2cc(C)nc(-n3nc(C)cc3C)n2)cc1	.	.	.	4.61µM*	5.17µM*
O=C(c1cccc(Cl)c1)N1CCN(c2ccc3c(c2)C2CC3CCN2C(=O)OCc2ccccc2)CC1 (centres undefined)	?	?	-29.0	?	14.6µM*
COc1ccc(-c2oc(=O)c3cc(OC)c(OC)cc3c2C#CCCO)cc1	-1.2%	-6.5%	0.0	?	20.6µM*
O=C(CC1C(=O)NCCN1Cc1ccc(F)cc1)NCCOc1cccnc1 (centres undefined)	14.8%	12.1%	1.6	5.3%	2.7%
CCC(C(=O)NC(C)(C)C)n1c(C(c2ccccc2)c2ccccc2)nc2ccccc21 (centres undefined)	-21.4%	-13.7%	-2.7	18.4µM*	?
COc1ccc(/C=C/C(=O)N2CCCc3ccccc32)cc1	15.9%	15.5%	-4.5	25.9µM*	23.1µM*
COc1cccc(CN(C)C(=O)C2CCCN(C(=O)c3ccc(Cl)cc3)C2)c1 (centres undefined)	-2.0%	4.6%	11.9	20.6µM*	?
C[C@H](NCc1c[nH]c2ccccc12)c1ccccc1	-10.6%	-0.2%	0.0	20.6µM*	?
